Assay results taken from PubChem BioAssay.
For some assays here: Entries with a potency or affinity are not part of this list. Activity calls are given as the source filed them.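 How the source made its calls, unless noted: active means hit in primary screen, with calcium signal over 5 SD above buffer well mean in both duplicates; inactive means the rest.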

Experiments:
[1] = test system: TRPC4 beta (transient receptor potential cation channel C4), mouse; assay: activators of mouse TRPC4 channel, confirmation, cell-based, Fluo4 calcium, HEK293 TRPC4beta/mu-opioid, duplicates, 10 µM (AID 2426;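 active means fluorescence ratio normalized to control raised more than 50% in primary screen plus both repeat runs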;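 on activation: percent rise of integrated ratio over buffer wells lacking compound which define 0%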); settings: Fluo4 calcium fluorescence, at 10 µM; stronger effect = higher value
[2] = test system: transient receptor potential cation channel C4 beta (TRPC4), mouse; assay: activators of mouse TRPC4 channel, confirmation, cell-based, second round, Fluo4, HEK293 TRPC4beta/mu-opioid, 1 µM (AID 2461;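 active means primary screen active and over 50% activation in each of two duplicate runs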;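 on activation: 0% = wells without test compound as baseline of integrated fluorescence ratio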); settings: Fluo4 calcium fluorescence, at 1 µM; stronger effect = higher value
[3] = test system: TRPC4 (transient receptor potential cation channel C4 beta), mouse; assay: positive allosteric modulators of mouse TRPC4, confirmation, cell-based, second round, Fluo-4, HEK293 TRPC4beta/mu-opioid, 1 µM (AID 2554;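 active means primary screen hit whose fluorescence ratio, in both repeats, exceeds the weak agonist control mean by 3 SD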); settings: DAMGO EC20, Fluo-4 calcium flux, at 1 µM; stronger effect = higher value
[4] = test system: TRPC4 beta (transient receptor potential cation channel C4), mouse; assay: positive allosteric modulators of mouse TRPC4, confirmation, cell-based, Fluo-4, HEK293 TRPC4beta/mu-opioid (AID 2555;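 active means primary screen hit whose calcium fluorescence ratio, in both repeats, exceeds the weak agonist control mean by 3 SD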); settings: DAMGO EC20, Fluo-4 calcium flux, at 10 µM; stronger effect = higher value
[5] = molecular target: Short transient receptor potential channel 4 (Mus musculus) (UniProt Q9QUQ5); assay: inhibitors of mouse TRPC4 channel, confirmation, cell-based, Fluo4, HEK293 TRPC4beta/mu-opioid (AID 2636;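 active means calcium signal cut by more than 3 SD below the full-agonist control yet still positive, in both repeats and the earlier primary screen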); settings: DAMGO, Fluo4 calcium flux, at 10 µM; stronger effect = higher value
[6] = molecular target: Short transient receptor potential channel 4 (Mus musculus) (UniProt Q9QUQ5); assay: inhibitors of mouse TRPC4 channel, confirmation, cell-based, second round, Fluo4, HEK293 TRPC4beta/mu-opioid, 1 µM (AID 2637;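 active means calcium signal ratio cut to more than 3 SD under the fully stimulated control mean yet still positive, in both repeats and the primary screen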); settings: Fluo4 calcium flux, DAMGO, at 1 µM; stronger effect = higher value
[7] = molecular target: Short transient receptor potential channel 4 (Mus musculus) (UniProt Q9QUQ5); assay: TRPC4 positive allosteric modulators, dose response, cell-based, HEK293 TRPC4/mu-opioid, Fluo-4 calcium, EC20 DAMGO (AID 434941;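 active means earlier screen potentiator hit that boosts the TRPC4 ion channel at some dose, with a dose response; inactive means no potentiation, no dose response, or not a prior hit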;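 further: calcium entry triggered by an EC20 dose of DAMGO at the co-expressed mu-opioid receptor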)
[8] = molecular target: Short transient receptor potential channel 4 (Mus musculus) (UniProt Q9QUQ5); assay: mouse TRPC4 channel inhibitors, dose response, cell-based, HEK293 TRPC4/mu-opioid, Fluo-4 calcium (AID 434942;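 active means primary screen inhibitor hit that blocks the TRPC4 channel at some tested dose, yielding a dose curve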)
[9] = molecular target: Short transient receptor potential channel 6 (Mus musculus) (UniProt Q61143); assay: inhibition of mouse TRPC6 channel, confirmation, selectivity assay for TRPC4 inhibitor project, cell-based, HEK293, membrane potential dye, duplicate (AID 434948;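 active means active in primary screen and both duplicates, each dropping signal beyond three positive-control SD with fluorescence still positive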); settings: HEK293 TRPC6, membrane potential dye fluorescence, at 10 µM, stimulated with maximal-effect acetylcholine; stronger effect = higher value
[10] = molecular target: Short transient receptor potential channel 6 (Mus musculus) (UniProt Q61143); assay: activation of mouse TRPC6 channel, confirmation, selectivity assay for TRPC4 activator project, cell-based, HEK293, membrane potential dye, duplicate (AID 434950;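 active means membrane potential signal rise above negative control mean plus 3 SD in both duplicates, also active in the earlier TRPC4 screen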;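 on activation: 0% = buffer only wells and 100% = acetylcholine maximal-effect wells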); settings: HEK293 TRPC6, membrane potential fluorescence, at 10 µM; stronger effect = higher value
[11] = molecular target: Short transient receptor potential channel 6 (Mus musculus) (UniProt Q61143); assay: TRPC6 potentiation by TRPC4 potentiator hits, confirmation, selectivity assay for TRPC4 potentiator project, HEK293 cells, membrane potential dye, duplicate (AID 434952;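 active means compound raising the membrane signal above positive-control mean plus 3 SD in both repeats, and a primary screen hit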); settings: HEK293 TRPC6, membrane potential dye fluorescence, at 10 µM, maximal acetylcholine added after compound; stronger effect = higher value
[12] = molecular target: Short transient receptor potential channel 4 (Mus musculus) (UniProt Q9QUQ5); assay: calcium flux activators in TRPC4/5HT1a cells, counter-screen for TRPC4 activator project, cell-based, second counter screen, HEK293 TRPC4/5HT1a, Fluo-4 (AID 434977;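 active means calcium signal rise above buffer-control mean plus 5 SD in both duplicates, and also a hit in the primary screen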;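 on activation: plate controls were assay buffer for no effect and maximal serotonin response for full effect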); settings: Fluo-4 calcium flux, at 10 µM; stronger effect = higher value
[13] = calcium flux inhibitors in TRPC4/5HT1a cells, confirmation, counter-screen for TRPC4 inhibitor project, cell-based, second counter screen, HEK293 TRPC4/5HT1a, Fluo-4 (AID 434978;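 active means primary screen active whose calcium signal fell more than 3 SD beyond the full-serotonin control mean in both duplicate plates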;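 further: serotonin given first at submaximal then at maximal dose after compound preincubation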); settings: Fluo-4 calcium flux, at 10 µM, serotonin added to trigger calcium flux; stronger effect = higher value
[14] = test system: TRPC4 (mouse), co-expressed with 5HT1a in HEK293; assay: calcium flux potentiators in TRPC4/5HT1a cells, confirmation, counter-screen for TRPC4 potentiator project, cell-based, second counter screen, HEK293 TRPC4/5HT1a, Fluo-4 (AID 434979;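 active means signal rise over 3 SD above mean of control wells given weak agonist, in both repeats and first screen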); settings: Fluo-4 calcium flux, at 10 µM, serotonin added at its EC20 dose; stronger effect = higher value
[15] = calcium flux activation in mu-opioid HEK293 cells, confirmation, counter-screen for TRPC4 activator project, cell-based, HEK293 mu-opioid receptor line (AID 449723); settings: Fluo-4 calcium fluorescence, at 10 µM; stronger effect = higher value;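 further: counter screen cells carry the mu-opioid receptor alone and lack TRPC4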
[16] = calcium flux enhancement in mu-opioid HEK293 cells, confirmation, counter-screen for TRPC4 allosteric potentiator project, cell-based, HEK293 mu-opioid receptor line (AID 449724;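 active means calcium signal rise more than 3 SD above the low-dose agonist control mean, in both duplicate plates and the primary screen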); settings: Fluo-4 calcium flux, at 10 µM, compound added before EC20 DAMGO stimulus; stronger effect = higher value
[17] = thallium flux activation in parental CHO cells, counter-screen for KCNQ1 potentiator project (AID 493006;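 active means duplicate-averaged activation above buffer control mean plus 5 SD of those controls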;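 on activation: fluorescence ratio of max minus min over baseline after K+ and Tl+ depolarization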); settings: parental CHO-K1 cells, FluxOR thallium flux, at 10 µM; stronger effect = higher value
[18] = molecular target: Potassium voltage-gated channel subfamily KQT member 1 (Homo sapiens) (UniProt P51787); assay: KCNQ1 potassium channel potentiators, confirmation, FluxOR thallium flux, CHO cells, duplicates (AID 493007;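 active means potentiation averaged over duplicate wells exceeding buffer-only control mean by more than 3 SD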;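 on outcome: cells depolarized by a potassium plus thallium sulfate stimulus after compound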;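 on potentiation: 0% = buffer-only wells and 100% = R-L3 activator control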); settings: KCNQ1 cell line, FluxOR thallium flux fluorescence, at 10 µM; stronger effect = higher value, % of reference activator effect, buffer zero
[19] = molecular target: Potassium voltage-gated channel subfamily KQT member 2 (Rattus norvegicus) (UniProt O88943); assay: rat KCNQ2 channel potentiation, selectivity assay for KCNQ1 potentiator project, KCNQ2-CHO-K1 cells (AID 493009;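 active means mean duplicate potentiation above the buffer control mean plus 5 SD of buffer wells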;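 further: assay conditions were tuned for KCNQ1 rather than KCNQ2 modulators; signal is max minus min fluorescence divided by baseline after thallium stimulus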); settings: FluxOR thallium flux fluorescence, at 10 µM; stronger effect = higher value, scaled: buffer 0, activator control 100
[20] = molecular target: Potassium voltage-gated channel subfamily KQT member 1 (Homo sapiens) (UniProt P51787); assay: KCNQ1 channel current potentiators, confirmation, orthogonal assay for KCNQ1 potentiator project, IonWorks patch clamp, KCNQ1-CHO cells (AID 493184;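 active means current rise at least 3 SD above the untreated control mean in each of two repeat wells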); settings: automated patch clamp current, at 10 µM; stronger effect = higher value

Chain of Potassium voltage-gated channel subfamily KQT member 2 (Rattus norvegicus) (O88943 whole entry, looked up): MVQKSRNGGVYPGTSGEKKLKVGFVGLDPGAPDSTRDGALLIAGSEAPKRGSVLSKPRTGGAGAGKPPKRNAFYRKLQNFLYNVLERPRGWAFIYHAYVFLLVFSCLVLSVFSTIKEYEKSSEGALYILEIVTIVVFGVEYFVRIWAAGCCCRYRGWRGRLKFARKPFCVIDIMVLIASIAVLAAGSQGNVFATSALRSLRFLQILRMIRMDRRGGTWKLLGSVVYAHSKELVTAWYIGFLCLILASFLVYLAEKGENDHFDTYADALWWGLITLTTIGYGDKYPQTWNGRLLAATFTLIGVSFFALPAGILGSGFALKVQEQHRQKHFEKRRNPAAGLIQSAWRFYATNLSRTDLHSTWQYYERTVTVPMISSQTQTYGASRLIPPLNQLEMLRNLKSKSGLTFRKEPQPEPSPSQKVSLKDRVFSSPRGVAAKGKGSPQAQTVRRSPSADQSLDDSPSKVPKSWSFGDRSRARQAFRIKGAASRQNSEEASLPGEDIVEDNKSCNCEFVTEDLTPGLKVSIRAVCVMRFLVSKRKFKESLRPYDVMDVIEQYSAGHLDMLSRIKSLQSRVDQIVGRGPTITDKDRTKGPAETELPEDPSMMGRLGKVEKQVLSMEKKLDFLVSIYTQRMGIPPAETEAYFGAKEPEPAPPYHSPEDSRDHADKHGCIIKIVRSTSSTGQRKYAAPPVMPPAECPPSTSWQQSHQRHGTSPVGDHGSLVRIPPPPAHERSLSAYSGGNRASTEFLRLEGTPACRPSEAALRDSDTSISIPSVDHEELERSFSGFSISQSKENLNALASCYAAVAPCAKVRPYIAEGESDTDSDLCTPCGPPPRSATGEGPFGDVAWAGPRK
Chain of Short transient receptor potential channel 6 (Mus musculus) (Q61143 whole entry, looked up): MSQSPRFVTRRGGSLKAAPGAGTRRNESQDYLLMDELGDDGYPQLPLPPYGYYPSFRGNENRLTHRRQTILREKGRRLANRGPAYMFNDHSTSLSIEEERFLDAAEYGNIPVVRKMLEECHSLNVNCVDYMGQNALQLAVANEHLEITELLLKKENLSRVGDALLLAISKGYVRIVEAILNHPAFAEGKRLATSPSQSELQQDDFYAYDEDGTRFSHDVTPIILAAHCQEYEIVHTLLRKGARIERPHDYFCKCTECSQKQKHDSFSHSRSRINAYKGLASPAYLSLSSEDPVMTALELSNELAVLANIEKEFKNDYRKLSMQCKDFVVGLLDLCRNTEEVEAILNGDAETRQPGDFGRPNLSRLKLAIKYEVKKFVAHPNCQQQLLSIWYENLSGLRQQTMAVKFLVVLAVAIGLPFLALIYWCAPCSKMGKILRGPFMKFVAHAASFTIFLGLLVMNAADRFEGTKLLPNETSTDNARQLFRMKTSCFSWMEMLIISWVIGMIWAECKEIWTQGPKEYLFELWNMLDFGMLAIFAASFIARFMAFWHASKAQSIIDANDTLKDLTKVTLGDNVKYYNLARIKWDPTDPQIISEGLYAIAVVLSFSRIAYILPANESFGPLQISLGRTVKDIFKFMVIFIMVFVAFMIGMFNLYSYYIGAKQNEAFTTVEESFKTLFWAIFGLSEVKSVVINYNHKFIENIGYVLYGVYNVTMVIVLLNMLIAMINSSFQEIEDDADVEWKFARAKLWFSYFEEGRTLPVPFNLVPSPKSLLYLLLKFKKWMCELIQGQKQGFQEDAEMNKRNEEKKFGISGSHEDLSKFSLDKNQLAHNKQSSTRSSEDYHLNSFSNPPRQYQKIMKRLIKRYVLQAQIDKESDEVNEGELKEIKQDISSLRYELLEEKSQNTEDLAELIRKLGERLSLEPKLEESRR
Chain of Potassium voltage-gated channel subfamily KQT member 1 (Homo sapiens) (P51787 whole entry, looked up): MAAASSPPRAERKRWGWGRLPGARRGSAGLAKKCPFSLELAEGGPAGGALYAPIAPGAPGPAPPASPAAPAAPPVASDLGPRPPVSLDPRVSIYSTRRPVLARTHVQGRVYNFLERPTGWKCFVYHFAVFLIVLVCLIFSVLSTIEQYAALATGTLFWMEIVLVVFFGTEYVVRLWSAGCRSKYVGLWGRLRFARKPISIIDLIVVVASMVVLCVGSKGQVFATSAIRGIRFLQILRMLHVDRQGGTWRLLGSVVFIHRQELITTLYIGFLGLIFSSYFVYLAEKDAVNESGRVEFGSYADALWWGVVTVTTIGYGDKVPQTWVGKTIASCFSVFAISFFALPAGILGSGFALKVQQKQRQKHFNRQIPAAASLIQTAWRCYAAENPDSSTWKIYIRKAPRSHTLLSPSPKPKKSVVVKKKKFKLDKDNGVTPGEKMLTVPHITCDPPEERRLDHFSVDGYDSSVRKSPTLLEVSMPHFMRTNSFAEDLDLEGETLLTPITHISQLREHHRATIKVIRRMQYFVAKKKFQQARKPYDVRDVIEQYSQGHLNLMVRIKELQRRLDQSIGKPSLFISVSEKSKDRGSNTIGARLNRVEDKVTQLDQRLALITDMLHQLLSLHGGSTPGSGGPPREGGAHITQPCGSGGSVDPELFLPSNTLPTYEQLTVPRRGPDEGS
Chain of Short transient receptor potential channel 4 (Mus musculus) (Q9QUQ5 whole entry, looked up): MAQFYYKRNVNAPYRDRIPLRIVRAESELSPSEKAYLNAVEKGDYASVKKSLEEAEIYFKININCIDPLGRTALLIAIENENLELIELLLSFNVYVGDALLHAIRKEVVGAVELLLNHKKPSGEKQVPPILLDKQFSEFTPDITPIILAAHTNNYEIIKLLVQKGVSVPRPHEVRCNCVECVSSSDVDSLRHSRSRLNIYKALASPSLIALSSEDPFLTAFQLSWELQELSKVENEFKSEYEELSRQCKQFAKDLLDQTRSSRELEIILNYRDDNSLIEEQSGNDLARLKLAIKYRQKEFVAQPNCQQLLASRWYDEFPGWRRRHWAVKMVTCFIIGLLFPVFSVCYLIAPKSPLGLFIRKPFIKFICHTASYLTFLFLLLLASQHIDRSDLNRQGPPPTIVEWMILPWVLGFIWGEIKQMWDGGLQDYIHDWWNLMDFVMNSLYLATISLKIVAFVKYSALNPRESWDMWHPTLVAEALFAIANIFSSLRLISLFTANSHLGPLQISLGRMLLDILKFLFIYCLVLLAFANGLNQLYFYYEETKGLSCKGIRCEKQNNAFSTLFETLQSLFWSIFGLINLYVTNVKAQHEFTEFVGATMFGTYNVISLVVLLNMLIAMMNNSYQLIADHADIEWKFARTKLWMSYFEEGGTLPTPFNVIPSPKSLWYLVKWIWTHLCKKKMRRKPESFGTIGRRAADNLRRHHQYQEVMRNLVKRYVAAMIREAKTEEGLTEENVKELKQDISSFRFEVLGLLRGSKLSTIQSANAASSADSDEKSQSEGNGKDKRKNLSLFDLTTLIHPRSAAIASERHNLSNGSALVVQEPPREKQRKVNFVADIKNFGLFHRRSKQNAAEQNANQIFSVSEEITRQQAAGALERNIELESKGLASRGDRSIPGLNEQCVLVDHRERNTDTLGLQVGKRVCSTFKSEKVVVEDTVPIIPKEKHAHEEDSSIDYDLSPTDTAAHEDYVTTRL

O=C1CC(O)(C(F)(F)F)Oc2c1ccc1ccccc21 (stereo unspecified)
inactive: outcome [2] | outcome [3] | outcome [4] | outcome [5] | outcome [6] | outcome [7] | outcome [8] | outcome [9] | outcome [10] | outcome [11] | outcome [13] | outcome [14] | outcome [16] | outcome [20]
active: activation [1] 216% | activation [12] 119% | activation [15] 102% | activation [17] 222% | potentiation [18] 71.5% | potentiation [19] 270%

CCOc1ccccc1OCC(=O)Nc1cc(S(=O)(=O)N2CCCCC2)ccc1N1CCN(CC)CC1
inactive: outcome [2] | outcome [3] | outcome [4] | outcome [5] | outcome [6] | outcome [7] | outcome [8] | outcome [9] | outcome [10] | outcome [11] | outcome [13] | outcome [14] | outcome [15] | outcome [16] | outcome [17] | outcome [18] | outcome [19] | outcome [20]
active: activation [1] 195% | activation [12] 45%

CCc1nc(NCCc2ccccn2)c2nnn(Cc3ccccc3F)c2n1
active: activation [1] 154% | activation [10] 49% | activation [12] 36.2%
inactive: outcome [2] | outcome [3] | outcome [4] | outcome [5] | outcome [6] | outcome [7] | outcome [8] | outcome [9] | outcome [11] | outcome [13] | outcome [14] | outcome [15] | outcome [16]

CCn1c(N2CCN(C(=O)Nc3ccc(F)cc3)CC2)nc2ccccc21
active: activation [1] 119% | activation [10] 41% | activation [12] 28.1%
inactive: outcome [2] | outcome [3] | outcome [4] | outcome [5] | outcome [6] | outcome [7] | outcome [8] | outcome [9] | outcome [11] | outcome [13] | outcome [14] | outcome [15] | outcome [16]

O=C(N/N=C/c1cc([N+](=O)[O-])cc(Br)c1O)C12CC3CCC(CC(C3)C1)C2
active: activation [1] 82% | activation [10] 28.5% | activation [12] 68.6% | activation [15] 33.8% | activation [17] 158% | potentiation [18] 43.5% | potentiation [19] 163%
inactive: outcome [2] | outcome [3] | outcome [4] | outcome [5] | outcome [6] | outcome [7] | outcome [8] | outcome [9] | outcome [11] | outcome [13] | outcome [14] | outcome [16] | outcome [20]

Cc1occc1C(=O)NNC(=S)NC(=O)COc1ccc(Cl)cc1Cl
inactive: outcome [2] | outcome [3] | outcome [4] | outcome [5] | outcome [6] | outcome [7] | outcome [8] | outcome [9] | outcome [10] | outcome [11] | outcome [13] | outcome [14] | outcome [16] | outcome [20]
active: activation [1] 108% | activation [12] 58.4% | activation [15] 18.4% | activation [17] 256% | potentiation [18] 259% | potentiation [19] 442%

CCCOc1ccc(C(=O)NC(=S)NNC(=O)c2c(-c3ccccc3)noc2C)cc1
inactive: outcome [2] | outcome [3] | outcome [4] | outcome [5] | outcome [6] | outcome [7] | outcome [8] | outcome [9] | outcome [10] | outcome [11] | outcome [13] | outcome [14] | outcome [16] | outcome [17] | outcome [19] | outcome [20]
active: activation [1] 107% | activation [12] 92.6% | activation [15] 39.4% | potentiation [18] 28.5%

CCOC(=O)c1oc2ccc(OC)cc2c1NC(=O)CN1CCN(C)CC1
active: activation [10] 32% | activation [12] 12.8%
inactive: outcome [1] | outcome [2] | outcome [3] | outcome [4] | outcome [5] | outcome [6] | outcome [7] | outcome [8] | outcome [9] | outcome [11] | outcome [13] | outcome [14] | outcome [15] | outcome [16]

CCOc1ccc2ncc(C(=O)c3ccc(OC)cc3)c(N3CCN(CC)CC3)c2c1
inactive: outcome [2] | outcome [3] | outcome [4] | outcome [5] | outcome [6] | outcome [7] | outcome [8] | outcome [9] | outcome [10] | outcome [11] | outcome [12] | outcome [13] | outcome [14] | outcome [15] | outcome [16]
active: activation [1] 196%

CC(C)(C)C(=O)NC(=S)NNC(=O)c1ccc(-c2ccccc2)cc1
inactive: outcome [3] | outcome [4] | outcome [5] | outcome [6] | outcome [7] | outcome [8] | outcome [9] | outcome [11] | outcome [13] | outcome [14] | outcome [16] | outcome [20]
active: activation [1] 257% | activation [2] 60% | activation [10] 35.5% | activation [12] 147% | activation [15] 83.6% | activation [17] 308% | potentiation [18] 163% | potentiation [19] 430%

COC(=O)C1=NN(C(=O)c2cccc(Br)c2)C(O)(c2ccc(Cl)cc2)C1 (stereo unspecified)
active: activation [1] 121% | activation [12] 98.1% | activation [17] 575% | potentiation [18] 318% | potentiation [19] 745%
inactive: outcome [2] | outcome [3] | outcome [4] | outcome [5] | outcome [6] | outcome [7] | outcome [8] | outcome [9] | outcome [10] | outcome [11] | outcome [13] | outcome [14] | outcome [15] | outcome [16] | outcome [20]

COc1ccc(C(CNCC(=O)Nc2ccccc2F)N(C)C)cc1 (stereo unspecified)
active: activation [2] 105% | activation [10] 59%
inactive: outcome [1] | outcome [3] | outcome [4] | outcome [5] | outcome [6] | outcome [7] | outcome [8] | outcome [9] | outcome [11] | outcome [12] | outcome [13] | outcome [14] | outcome [15] | outcome [16]

C#Cc1cccc(C(=O)NC2CCCN(C3Cc4ccccc4C3)C2)c1 (stereo unspecified)
inactive: outcome [3] | outcome [4] | outcome [5] | outcome [6] | outcome [7] | outcome [8] | outcome [9] | outcome [11] | outcome [13] | outcome [14] | outcome [15] | outcome [16]
active: activation [1] 191% | activation [2] 94% | activation [10] 59% | activation [12] 111%
